Results as given in PubChem BioAssay AID1224904 (Broad Institute, 2016).
Among all 37,000 compounds or so, about 290 (0.78%) were called active. Not shown: some 10% with an inconclusive outcome. The sample holds actives, similar compounds and a random draw of the others, so the mix is not that of the screen.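 Rule for the calls: active = mean inhibition of at least 10% in the main channel, exceeding the control channel by a set limit; inconclusive = inhibition of 10% or more but channel gap under a set limit; inactive = mean inhibition below 10%.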

Assay: inhibitors of DUX4-driven ZSCAN4 reporter expression, primary screen, 293T cells, Gaussia and Italica luciferase (AID 1224904);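 for activity change, negative = inhibition: 0% = median of neutral control wells and -100% = median of positive control wells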
Conditions: 293T-iDUX4 ZSCAN4-Gaussia luciferase reporter, 24 h, stronger effect = lower value, concentration not given here; for Gaussia minus Italica difference: measured here: selective DUX4 reporter inhibition
[1] = measured here: Italica tet-on control reporter

Compound	activity change, negative = inhibition	activity change, negative = inhibition [1]	Gaussia minus Italica difference
O=C(Cc1ccccc1)N1C[C@H]2[C@@H](c3ccccc31)[C@H](CO)N2C(=O)c1ccc(F)cc1	0.616% (inactive)	2.82%	-2.21%
Cc1noc(C)c1S(=O)(=O)N(C)C[C@@H]1OCc2ccccc2-c2ccccc2C(=O)N([C@@H](C)CO)C[C@H]1C	1.81% (inactive)	12.5%	-10.7%
COc1ccccc1NC(=O)N[C@H]1C=C[C@H](CC(=O)N[C@@H](C)c2ccccc2)O[C@H]1CO	-2% (inactive)	-1.1%	-0.906%
COc1ccc(CNC(=O)C[C@H]2C[C@@H]3c4cc(NC(=O)NC5CCCC5)ccc4O[C@@H]3[C@H](CO)O2)cc1	8.81% (inactive)	6.85%	1.96%
CN1C(=O)c2cc(NC(=O)c3cnccn3)ccc2OC[C@@H]2O[C@H](CC(=O)NC3CCC3)CC[C@@H]21	3.24% (inactive)	0.171%	3.07%
Cc1cc(C(=O)Nc2ccc3c(c2)C(=O)N(C)[C@H]2CC[C@H](CC(=O)NCC(F)(F)F)O[C@@H]2CO3)no1	-3.18% (inactive)	1.49%	-4.67%
CCCNC(=O)Nc1ccc2c(c1)C(=O)N(C)[C@@H]1CC[C@@H](CC(=O)NC)O[C@H]1CO2	5.07% (inactive)	8.03%	-2.97%
CCCNC(=O)[C@@H]1[C@@H](CO)[C@@H]2Cn3c(cccc3=O)[C@H]1N2C(=O)Nc1cc(F)ccc1F	6.78% (inactive)	10.8%	-3.98%
CCCNC(=O)N(C)C[C@@H]1Oc2ncc(C#CCc3ccccc3)cc2C(=O)N([C@@H](C)CO)C[C@H]1C	5.53% (inactive)	3.94%	1.6%
CN1C(=O)c2cc(NS(=O)(=O)c3ccc(Cl)cc3)ccc2OC[C@H]2O[C@@H](CC(=O)O)CC[C@H]21	2.17% (inactive)	-0.461%	2.63%
CC(C)NC(=O)N1[C@H](CO)[C@H](c2ccccc2)C12CN(C(=O)Cc1cccnc1)C2	1.09% (inactive)	5.85%	-4.76%
CCCNC(=O)[C@@H]1[C@@H](CO)[C@@H]2Cn3c(ccc(C4=CCCCC4)c3=O)[C@H]1N2CCC	0.23% (inactive)	-0.339%	0.57%
CCCNC(=O)N1C[C@@H](O)COC[C@@H]2O[C@H](CC(=O)N3CCN(C)CC3)CC[C@H]21	1.94% (inactive)	0.769%	1.17%
Cc1ccccc1S(=O)(=O)N(C)C[C@@H]1OCc2ccccc2-c2c(n(C)c3ccccc23)C(=O)N([C@H](C)CO)C[C@H]1C	-34% (active)	-6.75%	-27.3%
O=C(CCN1CCCCC1)NCC[C@@H]1CC[C@H](NS(=O)(=O)c2cccc(Cl)c2)[C@H](CO)O1	5.38% (inactive)	-7.23%	12.6%
O=C(C[C@@H]1CC[C@@H]2[C@H](COC[C@H](O)CN2Cc2cccc(F)c2)O1)NCc1ccncc1	6.79% (inactive)	-2.25%	9.04%
Cc1ccccc1S(=O)(=O)Nc1ccc2c(c1)C(=O)N(C)[C@@H]1CC[C@@H](CC(=O)O)O[C@@H]1CO2	-2.51% (inactive)	-0.782%	-1.73%
Cn1cnc(CCNC(=O)C[C@H]2CC[C@H]3[C@@H](COC[C@H](O)CN3C(=O)C3CCCC3)O2)c1	4.42% (inactive)	-1.98%	6.41%

Compound	activity change, negative = inhibition	activity change, negative = inhibition [1]	Gaussia minus Italica difference
CN1c2ccc(Br)cc2[C@@H]2[C@@H](CCN2C(=O)Cc2ccccc2)[C@@H]1CO	6.02% (inactive)	3.73%	2.29%
COc1cccc(CNC(=O)C[C@@H]2CC[C@H]3[C@@H](COc4ccc(NC(=O)c5cccs5)cc4C(=O)N3C)O2)c1	-0.0474% (inactive)	-2.71%	2.66%
CN1CCN(C(=O)C[C@@H]2CC[C@@H]3[C@H](COC[C@H](O)CN3CC3CCOCC3)O2)CC1	7.66% (inactive)	11.6%	-3.98%
COc1ccc(S(=O)(=O)Nc2ccc3c(c2)C(=O)N([C@@H](C)CO)C[C@@H](C)[C@H](CN(C)C(=O)CCC(F)(F)F)OCCCC[C@H](C)O3)cc1	-0.224% (inactive)	1.87%	-2.09%
COCC(=O)Nc1ccc2c(c1)C(=O)N(C)[C@@H]1CC[C@@H](CC(=O)NCCCN(C)C)O[C@@H]1CO2	-2.75% (inactive)	-0.412%	-2.33%
CCCNC(=O)[C@@H]1[C@@H](CO)[C@@H]2Cn3c(cccc3=O)[C@H]1N2C(=O)C1CCC1	-0.71% (inactive)	1.58%	-2.29%
O=C(c1ccccc1F)N1C[C@@H]2[C@H](c3ccccc31)[C@H](CO)N2C(=O)C1CCCC1	1.9% (inactive)	3.72%	-1.83%
O=C(C[C@@H]1C[C@H]2c3cc(NC(=O)Nc4ccccc4F)ccc3O[C@H]2[C@@H](CO)O1)NCc1ccncc1	-1.77% (inactive)	0.554%	-2.32%
CCCNC(=O)N1C[C@@H]2[C@H](c3ccccc31)[C@@H](CO)N2C(=O)NC(C)C	-3.62% (inactive)	0.166%	-3.78%
CO[C@@H]1CC[C@@H]2CCOc3c(C#N)cccc3C(=O)N(C)C[C@@H](C)C(=O)N(C)C[C@@H]1O2	-3.12% (inactive)	-1.5%	-1.62%
CCCNC(=O)N(C)C[C@H]1Oc2ncc(-c3ccc(C(=O)N(C)C)cc3)cc2C(=O)N([C@@H](C)CO)C[C@@H]1C	-0.44% (inactive)	5.7%	-6.14%
O=C(C[C@@H]1CC[C@@H]2[C@H](COC[C@H](O)CN2C(=O)c2cccnc2)O1)NC1Cc2ccccc2C1	3.73% (inactive)	-3.66%	7.39%
COc1ccccc1C#Cc1ccc([C@@H]2[C@@H](CO)N3CCCCN(S(C)(=O)=O)C[C@@H]23)cc1	-1.08% (inactive)	5.65%	-6.73%
CCCC(=O)Nc1ccc2c(c1)C(=O)N(C)[C@@H]1CC[C@H](CC(=O)NCCN3CCCCC3)O[C@@H]1CO2	-1.36% (inactive)	5.24%	-6.6%
C[C@@H]1CN([C@@H](C)CO)C(=O)c2c(c3ccccc3n2C)-c2ccccc2CO[C@@H]1CN(C)S(=O)(=O)c1cccs1	10.1% (inactive)	4.92%	5.19%
C[C@H](O)C#Cc1ccc([C@@H]2[C@H](CO)N3CCCCN(CC4CC4)C[C@@H]23)cc1	4.25% (inactive)	9.01%	-4.76%
COc1ccc(NC(=O)N2C[C@H](O)COC[C@@H]3O[C@@H](CC(=O)NCc4ccccc4OC)CC[C@H]32)cc1	2.52% (inactive)	3.01%	-0.496%
